Measurements published in PubChem BioAssay AID623972 (The Scripps Research Institute Molecular Screening Center, 2012).
“And” between values parts separate entries of the source, which are not always exact repeats. Equal values may be shown once. The source made the active and inactive calls. No rule for the calls is given here.

Assay: compound-DNA interaction, EtBr readout – biochemical, fluorescence, ethidium bromide, artefact control for HCV NS3 helicase inhibitor project, late-stage follow-up (AID 623972)
Conditions: DNA binding, ethidium bromide displacement fluorescence

SMILES | IC50
CCN(CC)c1ccc(-c2nc3ccc(-c4nc5ccc(C)c(S(=O)(=O)O)c5s4)cc3s2)cc1 | > 100 µM (inactive)
CN1CCN(Cc2cc(CN3CCN(C)CC3)c(O)c(=O)c(CN3CCN(C)CC3)c2)CC1 | 31 µM (active)
Cc1ccc2nc(-c3ccc4nc(-c5ccc6nc(-c7ccc(N)cc7)sc6c5)sc4c3)sc2c1S(=O)(=O)O | 55 µM (active)
Cc1ccc2nc(-c3ccc4nc(-c5ccc(N)cc5)sc4c3)sc2c1S(=O)(=O)O | > 100 µM (inactive)
Cc1ccc2nc(-c3ccc4nc(-c5ccc6nc(-c7ccc8nc(-c9ccc(N)cc9)sc8c7)sc6c5)sc4c3)sc2c1S(=O)(=O)O | 15 µM (active) and 76 µM (active)
Cc1cc2sc(-c3ccc4nc(-c5ccc(N)cc5)sc4c3)nc2cc1S(=O)(=O)O | > 100 µM (inactive)
Cc1ccc2nc(-c3ccc(N)cc3)sc2c1S(=O)(=O)O | > 100 µM (inactive)
Cc1ccc2nc(-c3ccc4nc(-c5ccc6nc(-c7ccc(N)cc7)sc6c5)sc4c3)sc2c1S(=O)(=O)O (tested in a mixture with another compound) | 73 µM (active)
Cc1cc(C(O)(c2ccc(Nc3ccccc3)cc2)c2ccc(Nc3ccc(S(=O)(=O)O)cc3)cc2)ccc1N (stereo not drawn) | 4 µM (active)
Cc1cc2sc(-c3ccc(N)cc3)nc2cc1S(=O)(=O)O | > 100 µM (inactive)
CCN(CC)c1ccc(-c2nc3ccc(C)c(S(=O)(=O)O)c3s2)cc1 | > 100 µM (inactive)
COc1cccc2c(=O)c3cc(Cl)cc(C(=O)Nc4cc(Cl)ccn4)c3[nH]c12 | > 100 µM (inactive)
CCOc1ccc2c(NNC(=O)c3cnccn3)c3c(nc2c1)CCCC3 | > 100 µM (inactive)
